# Source: PubChem BioAssay (Tox21)
# Records with an inconclusive call do not appear. Values without a mark were called inactive. Active and inactive are the calls of the source. Calls come from the whole dose curve; as a rule, active = well fitted inhibition curve with a large enough effect in the signal ratio in the repeat runs; inconclusive = weak or mixed curves, or effect the other way; inactive = flat fitted curve, though single readings scatter; the % refers to the signal ratio.
# Assay: qHTS assay for small molecule disruptors of the mitochondrial membrane potential (AID 720635)
# Conditions: HepG2 mitochondrial membrane potential, Mito-MPS dye ratio; series mostly up to 83.2 µM; ratio activity, negative = MMP loss: at the top concentration
# Source text: U.S. Tox21 Program National Center for Advancing Translational Sciences [NCATS] NIH Chemical Genomics Center [NCGC] U.S. Environmental Protection Agency [EPA] National Institutes of Environmental Health Sciences [NIEHS] National Toxicology Program [NTP] U.S. Food and Drug Administration [FDA] Tox21 Assay Overview: Mitochondrial membrane potential (MMP), one of the parameters for mitochondrial function, is generated by mitochondrial electron transport chain that creates an electrochemical gradient by a series of redox reactions. This gradient drives the synthesis of ATP, a crucial molecule for various cellular processes. Measuring MMP in living cells is commonly used to assess the effect of chemicals on mitochondrial function. […] The dye accumulates in the mitochondria of healthy cells as aggregates, with red fluorescence. The mitochondrial potential collapses and the dye can no longer accumulate in the mitochondria and remains in the cytoplasm in monomers, with green fluorescence.
# Tox21 Assay Protocol Summary: 2,000 HepG2 cells in 5 uL/well were dispensed into black, clear-bottom 1536-well plates using a Multidrop Combi (Thermo Scientific) dispenser. The assay plates were incubated overnight at 37C to allow cells to attach to the wells, followed by the transfer of 23 nL compound or DMSO vehicle by a pin tool (Kalypsys). The plates were incubated for 1 hr at 37C and 5% CO2, followed by the addition of 5 uL of 2X Mito-MPS dye (BD Biosciences) into each well using Flying Reagent Dispenser (Aurora Discovery) and then following 30 min incubation at 37C. Fluorescence intensity (490nm excitation and 535nm emission for monomers; and 540nm excitation and 590nm emissions for aggregates) was measured using an Envision plate reader.
# % is set by controls: 0 for no effect and ±100 for the full control effect; potency is the fitted concentration of half-maximal effect.
Structure (SMILES),"ratio activity, negative = MMP loss",Potency
Cc1cc(C(C)(C)C)c(O)c(C)c1CC1=NCCN1,20.2%,
CC1(CO)CN(c2ccccc2)NC1=O (stereo not given),-16.5%,
O=C(O)c1ccc(Cl)cc1Cl,5.01% [at 95.3 µM],
CC(=O)NCCCCCC(=O)O,-10.6%,
CC(=O)OC(C)OC(=O)C(C)c1ccc(-c2ccccc2)c(F)c1 (stereo not given),-3.39%,
O=S(=O)(O)CCN1CCN(CCO)CC1,14.4%,
O=C(O)Cc1cn(-c2ccccc2)nc1-c1ccc(Cl)cc1,-18.9%,
COP(=O)(OC)OC(c1ccc(Cl)cc1)P(=O)(OC)OC (stereo not given),18.3%,
Cc1ccc(C=O)cc1C,27.2%,
CN1C(C)(C)CCCC1(C)C,-6.5%,
C[C@@H](O)[C@H]1C(=O)N2C(C(=O)O)=C(SCCN=CN)C[C@H]12,-4.28% [at 39.1 µM],
CC1=C(C(=O)O)N2C(=O)[C@@H](NC(=O)[C@H](N)c3ccc(O)cc3)[C@H]2SC1,-11.5% [at 39.1 µM],
On1nnc2ccccc21,9.71%,
Nc1ccc2cc(S(=O)(=O)O)cc(O)c2c1,-18.9%,
COc1cc(C(=S)N2CCOCC2)cc(OC)c1OC,-6.39%,
CCCC/C=C\CCCCCCCCCC=O,21.9%,
C=C(C)C1CCC(C)(O)CC1 (stereo not given),23.7%,
CCN(CC)CC(=O)Nc1c(C)cccc1C,11.6%,
CCCCCCCCOS(=O)(=O)O,23.9%,
Cc1ccsc1/C=C/C1=NCCCN1C,16.1% [at 39.1 µM],

Structure (SMILES),"ratio activity, negative = MMP loss",Potency
NCCN1CCOCC1,28.3%,
CC(=O)Nc1cccc(C)c1,9.78% [at 95.3 µM],
C=C(C)C(=O)OCCOP(=O)(O)OCCOC(=O)C(=C)C,17.7%,
CC(C)OC(=O)CCCCC(=O)OC(C)C,,54.6 µM (active)
CCCCCCOC(=O)CC,6%,
c1ccc2nccnc2c1,-6.78% [at 95.3 µM],
CC(CC=O)CCCC(C)(C)O (stereo not given),,inactive
CC(=O)N[C@@H](CCC(=O)O)C(=O)O,-18.9%,
FC(F)(F)c1ccccc1-n1ccnc1,8.15%,
C=C(C)C(=O)OCCNC(C)(C)C,26.3%,
O=C(NCCN1CCOCC1)c1ccc(Cl)cc1,,inactive
CCCCC(CC)COCCO (stereo not given),24.5%,
CCCCOC(=O)c1ccccc1,6.92%,
CN1CCN(CC(=O)N2c3ccccc3C(=O)Nc3cccnc32)CC1,-14.6%,
CCOC(=O)[C@H](CCc1ccccc1)N[C@@H](C)C(=O)N1C(=O)N(C)C[C@H]1C(=O)O,-7.99%,
CC(C)CCCCOC(=O)c1ccccc1C(=O)OCCCCC(C)C,-14.8%,
Cc1cc(NC(=O)C2=C(O)c3ccccc3S(=O)(=O)N2C)no1,,2.66 µM (active)
COc1cc(N)ccc1C,-9.64%,
Oc1cn2c(n1)Nc1ccc(Cl)c(Cl)c1C2,8.02%,
C[C@@H]1O[C@@H](O[C@@H]2[C@@H](O)[C@H](OCCc3ccc(O)c(O)c3)O[C@H](CO[C@@H]3O[C@H](CO)[C@@H](O)[C@H](O)[C@H]3O)[C@H]2OC(=O)/C=C/c2ccc(O)c(O)c2)[C@H](O)[C@H](O)[C@H]1O,-9.56%,
